Data taken from the supplement of paper PMC13380429.

test system: Vero E6 infected with SARS-CoV-2; assay: morphology score (similarity to uninfected cells); higher = more like uninfected cells; settings: 24 h

Point of comparison: CC(CN(C)C)C(C)(O)Cc1ccc(Cl)cc1 (stereo unspecified) [clobutinol] (10 µM), morphology score 0.00198. Against it:
- Cc1cc(OCc2nnc(SC3CCCC3)n2-c2cccnc2)ccc1-c1ccc(S(C)(=O)=O)cc1 (0.833333 µM) — higher, 0.0612
- COc1ccc(Cl)cc1[C@]1(F)C(=O)Nc2cc(C(F)(F)F)ccc21 [flindokalner] (10 µM) — higher, 0.165
- COC(=O)[C@@H]1[C@H]2C[C@H]3c4[nH]c5ccccc5c4CCN3C[C@@H]2CC[C@@H]1O [yohimbine] (10 µM) — higher, 0.0665
- c1ccc2nc(C3=NCCN3)ccc2c1 (10 µM) — higher, 0.125
- COc1ccc(-n2nc(CCC(=O)N(C)O)cc2-c2ccc(Cl)cc2)cc1 [tepoxalin] (0.833333 µM) — higher, 0.0433
- CCCCCCCCCCCCCC(=O)[O-].CCCCCCCCCCCCCC(=O)[O-].N[C@@H]1CCCC[C@H]1N.[Pt+2] [miriplatin] (10 µM) — higher, 0.0834
- C/C=C1/[C@H](O[C@@H]2O[C@H](CO)[C@@H](O)[C@H](O)[C@H]2O)OC=C(C(=O)OC)[C@H]1CC(=O)OCCc1ccc(O)c(O)c1 [oleuropein] (10 µM) — lower, -0.0158
- CN(C)CCCCSC(=N)N (10 µM) — higher, 0.0735
- Cc1ccc(C(=O)Cn2c3c(sc2=N)CCCC3)cc1 [pifithrin-alpha] (10 µM) — lower, -0.224
- NS(=O)(=O)c1ccc(-n2nc(C(F)(F)F)cc2-c2ccc(Cl)cc2)cc1 (10 µM) — higher, 0.0527
- CN1CC[C@@H](NC(=O)Nc2ccc(C#N)cc2)C[C@@H]1c1nc2ccccc2[nH]1 [glasdegib] (10 µM) — higher, 0.066
- CC1(C)[C@H](C(=O)O)N2C(=O)C[C@H]2S1(=O)=O [sulbactam] (10 µM) — higher, 0.0596
- NC1(Cc2ccc(Cl)cc2)CCN(c2ncnc3[nH]ccc23)CC1 (0.833333 µM) — higher, 0.535
- CC(=O)N[C@H](Cc1ccc2ccccc2c1)C(=O)N[C@H](Cc1ccc(Cl)cc1)C(=O)N[C@H](Cc1cccnc1)C(=O)N[C@@H](CO)C(=O)N[C@@H](Cc1ccc(O)cc1)C(=O)N[C@H](CCCNC(N)=O)C(=O)N[C@@H](CC(C)C)C(=O)N[C@@H](CCCNC(=N)N)C(=O)N1CCC[C@H]1C(=O)N[C@H](C)C(N)=O [cetrorelix] (10 µM) — higher, 0.394
- O=c1[nH]c2ccccc2c(=O)n1CCCN1CCN(c2ccccc2)CC1 [pelanserin] (10 µM) — higher, 0.0358
- COC(=O)Nc1nc2cc(SC(C)C)ccc2[nH]1 [methiazole] (0.833333 µM) — lower, -0.254
- CCCc1c2oc(C(=O)O)cc(=O)c2cc2c(=O)cc(C(=O)O)n(CC)c12 [nedocromil] (10 µM) — lower, -0.0269
- Nc1ccc(S(=O)(=O)Nc2ccnn2-c2ccccc2)cc1 [sulfaphenazole] (10 µM) — higher, 0.178
- O=C(O[C@H]1[C@H](OC(=O)c2cccnc2)[C@@H](OC(=O)c2cccnc2)[C@H](OC(=O)c2cccnc2)[C@@H](OC(=O)c2cccnc2)[C@H]1OC(=O)c1cccnc1)c1cccnc1 [inositol-hexanicotinate] (10 µM) — higher, 0.0225
- CCNCc1cc(C(C)(C)C)c(O)c(C(C)(C)C)c1 (10 µM) — higher, 0.195
- C[C@H]1COC2=C1C(=O)C(=O)c1c2ccc2c1CCCC2(C)C [cryptotanshinone] (10 µM) — higher, 0.0318
- CN1CCN(c2cccc3[nH]c(=O)oc23)CC1 [pardoprunox] (10 µM) — lower, -0.1
- CC1(C)CCC(C)(C)c2cc(C3(c4ccc5cc(C(=O)O)ccc5c4)SCCS3)ccc21 (10 µM) — higher, 0.132
- FC(F)(F)C(F)(F)C(F)(F)N(C(F)(F)C(F)(F)C(F)(F)F)C(F)(F)C(F)(F)C(F)(F)F [perfluamine] (10 µM) — higher, 0.16
- NC(=O)c1[nH]cnc1O (10 µM) — lower, -0.0334
- CCC[C@@H]1C[C@@H](C(=O)N[C@@H]([C@H]2O[C@H](SC)[C@H](OP(=O)(O)O)[C@@H](O)[C@H]2O)[C@H](C)Cl)N(C)C1 [Clindamycin phosphate] (10 µM) — lower, -0.0234
- Cc1nc2c(c(=O)[nH]1)CSCC2 (10 µM) — higher, 0.0297
- CCc1nc(N)nc(N)c1-c1ccc(Cl)cc1 [pyrimethamine] (0.833333 µM) — lower, -0.0159
- O=C(Nc1ccccc1)OCC(CN1CCCCC1)OC(=O)Nc1ccccc1 (stereo unspecified) [diperodon] (10 µM) — lower, -0.0894
- NC(=O)c1cc([N+](=O)[O-])cc([N+](=O)[O-])c1 [nitromide] (10 µM) — higher, 0.265
